Data published in PubChem BioAssay AID1159580 (chemical genetic matrix, 2015).
The campaign covered roughly 5,500 compounds. About 2,000 (36%) were called active. About 18% were inconclusive and are not listed. Rule as the data show it: active = normalized growth mostly below about 0.91 (no sharp cut-off); inconclusive = no clear call, values can overlap the other calls; inactive = mostly above about 0.92. This is one part of the list.

Test: chemical genetic growth profiling, strain panel (AID 1159580);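 also: tested at 20 µM; growth read once vehicle control cultures reached saturation at 30 °C; 1 = growth at the plate median or of vehicle wells; lower values mean less growth of the strain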
Details: S. cerevisiae deletion strains, growth OD
[1] = locus YHR030C, strain SLT2, stronger effect = lower value

Measured: normalized growth

COC(=O)C1=C(C)NC(C)=C(C(=O)OC)C1c1ccc(-c2ccsc2C(=O)OC)o1
inactive: locus YAL013W, strain DEP1, stronger effect = lower value 1 | locus YBR229C, strain ROT2, stronger effect = lower value 1 | locus YCL061C, strain MRC1, stronger effect = lower value 0.989 | locus YDL101C, strain DUN1, stronger effect = lower value 1 | locus YDR150W, strain NUM1, stronger effect = lower value 0.941 | locus YEL061C, strain CIN8, stronger effect = lower value 1.03 | locus YGR078C, strain PAC10, stronger effect = lower value 0.994 | [1] 1.05 | locus YHR087W, strain rtc3, stronger effect = lower value 0.985 | locus YJL187C, strain SWE1, stronger effect = lower value 1.01 | locus YJR043C, strain POL32, stronger effect = lower value 0.994 | locus YJR075W, strain HOC1, stronger effect = lower value 0.946 | locus YLR039C, strain RIC1, stronger effect = lower value 1.05 | locus YLR058C, strain SHM2 (second series), stronger effect = lower value 0.999 | locus YLR085C, strain ARP6, stronger effect = lower value 0.992 | locus YLR262C, strain YPT6, stronger effect = lower value 0.999 | locus YML094W, strain GIM5, stronger effect = lower value 1.01 | locus YMR219W, strain ESC1, stronger effect = lower value 1 | locus YMR263W, strain SAP30, stronger effect = lower value 1 | locus YMR307W, strain GAS1, stronger effect = lower value 0.968 | locus YNL153C, strain GIM3, stronger effect = lower value 0.99 | locus YNL298W, strain CLA4 (second series), stronger effect = lower value 1.06 | locus YNL322C, strain KRE1, stronger effect = lower value 0.991 | locus YNR030W, strain Alg12, stronger effect = lower value 1.02 | locus YOL006C, strain TOP1, stronger effect = lower value 1.06 | locus YPL055C, strain LGE1, stronger effect = lower value 0.898 | locus YPL241C, strain CIN2, stronger effect = lower value 0.862 | locus YPR135W, strain CTF4, stronger effect = lower value 1

COC(=O)c1sccc1-c1ccc(/C=C/[N+](=O)[O-])o1
active: locus YDL214C, strain PRR2, stronger effect = lower value 0.126 | locus YDR477W, strain SNF1, stronger effect = lower value 0.518 | locus YER123W, strain YCK3, stronger effect = lower value 0.155 | locus YER133W, strain GLC7, stronger effect = lower value 0.121 | locus YFL009W, strain cdc4, stronger effect = lower value 0.718 | locus YFR019W, strain FAB1, stronger effect = lower value 0.154 | locus YGR040W, strain KSS1, stronger effect = lower value 0.551 | locus YGR052W, strain FMP48, stronger effect = lower value 0.268 | [1] 0.0849 | locus YHR079C, strain IRE1, stronger effect = lower value 0.113 | locus YHR082C, strain KSP1, stronger effect = lower value 0.178 | locus YHR205W, strain SCH9, stronger effect = lower value 0.509 | locus YJL095W, strain BCK1, stronger effect = lower value 0.126 | locus YJL157C, strain FAR1, stronger effect = lower value 0.14 | locus YJR066W, strain TOR1 (second series), stronger effect = lower value 0.0869 | locus YJR066W, strain TOR1, stronger effect = lower value 0.103 | locus YKL067W, strain YNK1, stronger effect = lower value 0.185 | locus YLR113W, strain HOG1, stronger effect = lower value 0.181 | locus YLR133W, strain CKI1, stronger effect = lower value 0.638 | locus YLR403W, strain SFP1, stronger effect = lower value 0.517 | locus YML070W, strain DAK1, stronger effect = lower value 0.111 | locus YMR205C, strain PFK2 (second series), stronger effect = lower value 0.704 | locus YNL020C, strain ARK1, stronger effect = lower value 0.702 | locus YNL183C, strain NPR1, stronger effect = lower value 0.0989 | locus YOL136C, strain PFK27, stronger effect = lower value 0.107 | locus YOR231W, strain MKK1, stronger effect = lower value 0.135 | locus YPL031C, strain PHO85, stronger effect = lower value 0.25 | locus YPL153C, strain RAD53, stronger effect = lower value 0.0913 | locus YPL204W, strain HRR25, stronger effect = lower value 0.091 | locus YPL256C, strain CLN2, stronger effect = lower value 0.147
inactive: locus YBL105C, strain PKC1, stronger effect = lower value 0.964 | locus YBR135W, strain CKS1, stronger effect = lower value 0.96 | locus YBR136W, strain MEC1, stronger effect = lower value 0.968 | locus YBR160W, strain CDC28, stronger effect = lower value 0.952 | locus YDL017W, strain CDC7, stronger effect = lower value 0.974 | locus YDL028C, strain MPS1, stronger effect = lower value 0.959 | locus YDL108W, strain KIN28, stronger effect = lower value 0.965 | locus YDR052C, strain DBF4, stronger effect = lower value 0.981 | locus YDR226W, strain ADK1, stronger effect = lower value 0.961 | locus YFR003C, strain YPI1, stronger effect = lower value 0.966 | locus YFR028C, strain CDC14, stronger effect = lower value 0.978 | locus YGR092W, strain DBF2, stronger effect = lower value 0.874 | locus YIL147C, strain SLN1, stronger effect = lower value 0.964 | locus YJL128C, strain PBS2, stronger effect = lower value 0.907 | locus YJR016C, strain ILV3, stronger effect = lower value 0.974 | locus YKL048C, strain ELM1, stronger effect = lower value 0.939 | locus YKL101W, strain HSL1, stronger effect = lower value 0.886 | locus YKL203C, strain TOR2, stronger effect = lower value 0.893 | locus YNL006W, strain LST8, stronger effect = lower value 0.958 | locus YNL207W, strain RIO2, stronger effect = lower value 0.977 | locus YNL307C, strain MCK1 (second series), stronger effect = lower value 0.823 | locus YOR061W, strain CKA2, stronger effect = lower value 0.729 | locus YOR119C, strain RIO1, stronger effect = lower value 0.875 | locus YOR329C, strain SCD5, stronger effect = lower value 0.965 | locus YPL209C, strain IPL1, stronger effect = lower value 0.969 | locus YPR025C, strain CCL1, stronger effect = lower value 0.955 | locus YPR106W, strain ISR1, stronger effect = lower value 0.959 | locus YPR111W, strain DBF20, stronger effect = lower value 0.961 | strain NNK1, stronger effect = lower value 0.963
